Results taken from PubChem BioAssay (NCI).
Several values for one entry are separate records, joined by “and”; a condition that tells them apart may be missing. Equal values may be shown once. About 83,000 compounds went through this panel and 20% of them were active in at least one assay; those are over-represented in the sample as a whole.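 For each line, cells grew in 96-well plates with the test compound present at a single concentration for 48 hours.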 Activity calls are given as the source filed them. The calls were made as follows: active = growth percent below 10; inactive = the rest.

How the values were obtained:
Test in all cases: NCI-60 one-dose screen, 48 h (100 = growth as untreated, 0 = no growth, -100 = all killed)
Conditions in all cases: 10 µM unless noted
[1] = system: HCT-15 colon
[2] = system: HT29 colon
[3] = system: SNB-75 CNS
[4] = system: SNB-19 CNS
[5] = system: U251 CNS
[6] = system: PC-3 prostate
[7] = system: SK-MEL-5 melanoma
[8] = system: UACC-62 melanoma
[9] = system: LOX IMVI melanoma
[10] = system: SK-MEL-28 melanoma
[11] = system: SK-MEL-2 melanoma
[12] = system: EKVX NSCLC
[13] = system: SN12C renal
[14] = system: UO-31 renal
[15] = system: TK-10 renal
[16] = system: CAKI-1 renal
[17] = system: A498 renal
[18] = system: CCRF-CEM leukemia
[19] = system: MOLT-4 leukemia
[20] = system: ACHN renal

Measured: growth

COc1cc(/C=C2\CCC/C(=C\c3cc(CN4CCCC4)c(O)c(OC)c3)C2=O)cc(CN2CCCC2)c1O
inactive: [1] 16.3% | [3] 20.3% | [4] 44.7% | [5] 25.3% | [6] 31.2% | [7] 71.1% | [8] 88.6% | [10] 92.2% | [11] 82.6% | [12] 32.4% | [13] 30.3% | [14] 47.4% | [15] 70.1% | [16] 55.2% | [17] 85.3% | [18] 17.6%
active: [2] -46.2% | [9] 9.9% | [19] 4.58%

Cc1ccc2c(c1)C(C)Cc1c(ncnc1-n1cnc3cc(C)ccc31)N2C (configuration not stated)
inactive: [1] 12.3% | [3] 60.3% | [4] 37.8% | [6] 24.5% | [8] 30.6% | [9] 25.7% | [10] 53.1% | [12] 47.2% | [13] 31.6% | [14] 31% | [15] 48.7% | [20] 26.6% | [16] 24.6% | [17] 12.2% | [18] 11.4% | [19] 12%
active: [2] -10.3% | [5] 6.82% | [7] -24.2% | [11] -1.91%

CC[C@H](C)[C@H](NC(=O)[C@@H](N)CCC(N)=O)C(=O)N[C@@H](Cc1ccc(O)cc1)C(=O)N[C@@H](CCCCN)C(=O)N[C@@H](CCCCN)C(=O)N[C@@H](Cc1ccc(O)cc1)C(=O)N[C@@H](CCCNC(=N)N)C(=O)N[C@H](C(=O)N[C@@H](Cc1c[nH]c2ccccc12)C(=O)N[C@@H](Cc1ccc(O)cc1)C(=O)N[C@@H](CCCNC(=N)N)C(=O)N[C@@H](CCCCN)C(=O)N[C@@H](C)C(=O)N[C@@H](Cc1c[nH]c2ccccc12)C(=O)N[C@@H](CCCCN)C(=O)N[C@H](C(=O)N[C@@H](CC(C)C)C(=O)NCC(=O)N[C@@H](CCCCN)C(=O)N[C@H](C(N)=O)C(C)C)C(C)C)[C@@H](C)O
active: [1] 4.9% | [6] -37% | [7] -38% | [8] -71.2% | [12] -34.5% | [15] 8.22% | [16] 7.94% | [18] 5.19%
inactive: [2] 63.6% | [3] 15.5% | [4] 49.3% | [5] 23.7% | [9] 69.8% | [10] 16.3% | [11] 43.3% | [13] 12.4% | [14] 76% | [20] 65.6% | [17] 64.6% | [19] 52.9%

Cc1ccc(Cl)cc1N1CCN(C(=O)[C@@H]2C[C@@H]2c2ccc(F)cc2)CC1
inactive: [1] 85.4% | [2] 72.7% | [3] 96.2% | [4] 92% | [5] 90% | [6] 69.1% | [7] 80.7% | [8] 69.7% | [9] 97.6% | [10] 103% | [11] 91.7% | [12] 88.3% | [13] 98.9% | [14] 70.9% | [15] 100% | [20] 93% | [16] 69.1% | [17] 87.2% | [18] 91.5% | [19] 78.5%

CCCN1C(=O)/C(=c2\sc3n(c2=O)C2C(NN=3)N(CC)C(=O)N2CC)c2ccccc21 (configuration not stated)
inactive: [1] 12.5% | [3] 17.2% | [4] 27.7% | [5] 17.6% | [6] 32.9% | [7] 14.3% | [8] 24.7% | [9] 17.1% | [10] 48.1% | [11] 55% | [12] 52.4% | [13] 23.1% | [14] 33.6% | [15] 73.9% | [20] 33.1% | [16] 33.8% | [18] 13.6% | [19] 19.1%
active: [2] 3.33% | [17] 5.22%

CCCCCC#CC1OC23CCCCC2C(C#N)(C(=N)O3)C1(C#N)C#N (configuration not stated)
inactive: [1] 102% | [2] 88% | [3] 88.5% | [4] 95% | [5] 96.4% | [6] 81% | [7] 96.7% | [8] 83.1% | [9] 89.7% | [10] 109% | [11] 93% | [12] 97.1% | [13] 93% | [14] 97.1% | [15] 108% | [20] 102% | [16] 101% | [17] 93.6% | [18] 88.4% | [19] 99.9%

O=[N+]([O-])c1ccc(S(=O)Cc2ccccc2)c([N+](=O)[O-])c1 (configuration not stated)
81.6% (inactive) and 1.31% (active): [19]
35.8% (inactive) and -14.6% (active): [16]
inactive: [3] 105% and 50% | [4] 92.8% and 97.7% | [5] 93.6% and 91% | [6] 93.9% and 82.8% | [7] 88% and 75.9% | [8] 54.6% and 82.2% | [10] 89.4% and 23% | [11] 82.9% and 87.7% | [12] 90.4% | [13] 62.5% and 87.4% | [17] 98% and 85.1%
active: [1] 6.6% and -44.4% | [2] -67.6% and -20.6% | [9] -75.4% and -31.4% | [14] -24.9% and -40.3% | [18] -15% and 0.711%
32.5% (inactive) and -27.2% (active): [15]

CCOC(=O)C1=C(C)NC(=O)NC1c1c(Cl)n(-c2ccccc2)c2ccccc12 (configuration not stated)
inactive: [1] 85.8% | [2] 80.7% | [3] 84.8% | [4] 83.9% | [5] 89.2% | [6] 56.7% | [7] 75.4% | [8] 68.4% | [9] 89.3% | [10] 94.1% | [11] 102% | [12] 96.8% | [13] 92.7% | [14] 54.2% | [15] 98.9% | [20] 85.1% | [16] 70.7% | [17] 78.2% | [19] 78.8%
active: [18] 3.16%

Nc1nc2ccccc2c2c(=O)c3ccc(Cl)cc3sc12
inactive: [1] 101% | [2] 98% | [3] 96.3% | [4] 102% | [5] 84.8% | [6] 89.9% | [7] 104% | [8] 92.5% | [9] 98% | [10] 110% | [11] 106% | [12] 89.2% | [13] 91.3% | [14] 96.1% | [15] 130% | [16] 89% | [17] 99.7% | [18] 94.5% | [19] 93.6%

COc1ccc(C2Nc3nc(SC)nc(N)c3N=C3c4ccccc4CCC32)cc1 (configuration not stated)
inactive: [1] 75.9% | [2] 69.9% | [3] 92.5% | [4] 104% | [5] 95% | [6] 54.7% | [7] 80.2% | [8] 85.3% | [9] 89.9% | [10] 103% | [11] 107% | [12] 58.5% | [13] 109% | [14] 73.3% | [15] 158% | [20] 103% | [16] 85.6% | [17] 48.8% | [18] 47.8% | [19] 69.7%

O=C(c1cccc(Br)c1)N1CCN(c2ccnc3cc(Cl)ccc23)CC1
inactive: [1] 90.3% | [2] 81.7% | [3] 117% | [4] 85.1% | [5] 78.2% | [6] 79% | [7] 82.2% | [8] 70.1% | [9] 102% | [10] 95.7% | [11] 85.7% | [12] 87.5% | [13] 94% | [14] 63.6% | [15] 75.8% | [20] 90.6% | [16] 79% | [17] 34.1% | [18] 87.3% | [19] 87.8%

Cc1c(O)c(O)cc2c3c(oc12)CC(c1ccc2c(c1)OCO2)CC3=O (configuration not stated)
inactive: [1] 64.5% | [2] 94.3% | [3] 87.8% | [4] 101% | [5] 100% | [6] 81.1% | [7] 82.1% | [8] 53.4% | [9] 59.7% | [10] 105% | [11] 83.8% | [12] 79% | [13] 94.9% | [14] 56% | [15] 115% | [20] 75.9% | [16] 98.6% | [17] 102% | [18] 69.3% | [19] 84.4%

O/N=C(/c1ccccc1)c1ccc2c3c(cccc13)CC2
inactive: [1] 84.7% and 77.3% | [2] 97.5% and 86.4% | [3] 74.8% and 58.4% | [4] 98.5% and 94.1% | [5] 90.1% and 89.3% | [6] 80% and 77.5% | [7] 98.1% and 91.1% | [8] 84.6% and 74.7% | [9] 89.6% and 89.1% | [10] 92.8% and 87.5% | [11] 96.2% and 92.7% | [12] 79.5% | [13] 93.1% and 85.7% | [14] 73.4% and 81.3% | [15] 113% and 89.7% | [20] 101% and 94.5% | [16] 71.5% and 72.5% | [17] 78.3% and 89.2% | [18] 75.3% and 82.8% | [19] 74.7% and 72.9%
